Data as given in the supplement of paper PMC6555819.

The sequences below were run on PPARg:RXRa IVT, anti-PPARg (NR concentration 270 nM, RXRa partner concentration 90 nM) (assay: PBM binding z-score (relative to random genomic background probes); higher = stronger binding; sequences stand for … in GC…GCGATTGACAGCGTAGAATGAAGG).
Procedure, shortened: (§1)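 Each nuclear receptor dimer, without ligand, was incubated for 1 h on custom Agilent 4×180K protein-binding microarrays. Binding was detected with antibodies against each partner (one per run), and scanned fluorescence was regression-normalized. The binding z-scores are referenced to random human genomic background probes.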

**Q.** For TCAGAGAGGTGAAGGTAACTCAGGTACGCAGTCG, which PBM binding z-score is on record?
**A.** 2.38

**Q.** With GGTAGTTGGTCAGTAAAAGGTCACACACCGGTCG as the sequence, how does the PBM binding z-score read?
**A.** 3.16

**Q.** With GTACCAAGGTGAATAGTTCGTTGATGAGTAGGCG as the sequence, how does the PBM binding z-score read?
**A.** 1.94

**Q.** TCTATTAGTTGAATAGGGCAACCGAAACAGCGGA was tested. Which PBM binding z-score did it give?
**A.** 1.19

**Q.** CAAACTAGGTCACAGAGCTCAAAGTCCGTGCGTA was tested. Which PBM binding z-score did it give?
**A.** 8.86

**Q.** For ATCTCTTGGTAACAAGTTCAGTGAAAGAGAGGAC, which PBM binding z-score is on record?
**A.** 0.272

**Q.** For TCAGACAGGTCAAGGTAACTCAGGTACGCAGTCG, which PBM binding z-score is on record?
**A.** 2.73

**Q.** Which PBM binding z-score does the source give for TCGAGTAGGTTAGTCGGGGCGTTCAGCCAACATA here?
**A.** 0.976

**Q.** Which PBM binding z-score does the source give for TCTGCTAGGTCAGTTGGTCAGCTCACGAGCTGCC here?
**A.** 3.07

**Q.** With AGAACGAGGGCACGCTGAGTTGATTGCAGAGTAG as the sequence, how does the PBM binding z-score read?
**A.** 3.53

**Q.** AGAACGAGGGCACGCTGAGTAGATAGCAGAGTAG was tested. Which PBM binding z-score did it give?
**A.** 3.83

**Q.** ATATGTAGGTTACATCCGGGTCATTCCGGCTATG was tested. Which PBM binding z-score did it give?
**A.** 7.39

**Q.** AGAACGCGGGCACGCTGAGTTGATAGCAGAGTAG was tested. Which PBM binding z-score did it give?
**A.** -0.217

**Q.** For TCTTGTAGATCAATAGAGGCTAAGAAAGTGCGCT, which PBM binding z-score is on record?
**A.** 0.473

**Q.** For CCTAGCAGGCCAATCTGGGTCACTGAAGGCTTGA, which PBM binding z-score is on record?
**A.** 5.17

**Q.** For CCTTACGGGTCACGAGGTTACAGCACGACGAGCG, which PBM binding z-score is on record?
**A.** 5.66

**Q.** For TCTTGTAGATCAGCAGGTGAAGAAAGCTGGCCAA, which PBM binding z-score is on record?
**A.** 0.857

**Q.** How did the PBM binding z-score turn out when ACTATTAGCTGACTTAGGGCAACCGATACGACGC was run?
**A.** 0.75

**Q.** AGAACGAGGGCAATGAGTTGATCGCACGGGTGGC was tested. Which PBM binding z-score did it give?
**A.** 2.63

**Q.** With TTACCAAGGTGAAGGTCGTCGATCCCTCTGTAGA as the sequence, how does the PBM binding z-score read?
**A.** 3.33

**Q.** Which PBM binding z-score does the source give for CTCGAAAGGTCGGTTGAGGTGAATATACGGATAA here?
**A.** 1.11

**Q.** CGTCCAAGGTCAAGGCTAGGTCAGTGAAAGCATT was tested. Which PBM binding z-score did it give?
**A.** 4.19

**Q.** For ACTAGCAGGCAAAGGGTCACTCAAGATTAGTCCG, which PBM binding z-score is on record?
**A.** 2.76

**Q.** TCTTGTAGAACAAAGGTTAAGAAAGCCGAAGCCT was tested. Which PBM binding z-score did it give?
**A.** 3.87

**Q.** Which PBM binding z-score does the source give for TAACCTAGGTCATGGGCCAGTATACCACGCGAAC here?
**A.** 5.09

**Q.** For CTACCAAGGTGAACAAGGTCGTTGCTTACTATTC, which PBM binding z-score is on record?
**A.** 2.58

**Q.** With TGTGCTAGGTCAGTTGGTCAGCTAACGAGCTGCC as the sequence, how does the PBM binding z-score read?
**A.** 3.02

**Q.** With TCTGGTTGGTCACGGAGGTCACACACGACGGGTA as the sequence, how does the PBM binding z-score read?
**A.** 3.7

**Q.** For AGTCAAAGTTCATCTAGGTGACGTAAGATATGCT, which PBM binding z-score is on record?
**A.** 4.74

**Q.** How did the PBM binding z-score turn out when GCTCTTAGTTGAAAGGGCAACCGAATGATTCTCG was run?
**A.** 0.474

**Q.** Which PBM binding z-score does the source give for CGTCCAAGGTCAGGGTCAGTGAAAGAGACTCGAA here?
**A.** 3.09

**Q.** How did the PBM binding z-score turn out when TCATATAGCTAAAGGTGAAAGTCGAACGATATGA was run?
**A.** 1.41

**Q.** AGAATGAGGTTACCAAAGATCAGGTAAACGCTTG was tested. Which PBM binding z-score did it give?
**A.** 3.43

**Q.** GCTGCTAGGTCAACTGATGGTTAGCTAAAGCTCG was tested. Which PBM binding z-score did it give?
**A.** 4.29

**Q.** With TCGAGTAGGTTACTCGGGGCATTCAGCCAACATA as the sequence, how does the PBM binding z-score read?
**A.** 2.79

**Q.** How did the PBM binding z-score turn out when AGAAGGAGGGCACGCTGAGTTGATAGCAGAGTAG was run?
**A.** 4.02

**Q.** For GCATATAGGTAATACATGGTGAAAGTCCGATTGT, which PBM binding z-score is on record?
**A.** 2.35

**Q.** With GCTATTAGTTGAAAAGGCAACCGAATGATTCTCG as the sequence, how does the PBM binding z-score read?
**A.** -0.52

**Q.** With CAAACTAGGTCAAGGTCAACGTCGGTTTGTGCCA as the sequence, how does the PBM binding z-score read?
**A.** 8.81

**Q.** With GCTTGTAAATCAAGGTTAAGAAAGACTAAGCTAA as the sequence, how does the PBM binding z-score read?
**A.** 0.664

The sequences below were run on PPARg DBDmut:RXRa IVT, anti-PPARg (DBD mutation: PPARg1 K132A/R137A, NR concentration 270 nM, RXRa partner concentration 90 nM) in the same assay as above.
Procedure, shortened: as §1

**Q.** Which PBM binding z-score does the source give for TCAGAGAGGTGAAGGTAACTCAGGTACGCAGTCG here?
**A.** 0.0231

**Q.** GGTAGTTGGTCAGTAAAAGGTCACACACCGGTCG was tested. Which PBM binding z-score did it give?
**A.** 0.932

**Q.** For GTACCAAGGTGAATAGTTCGTTGATGAGTAGGCG, which PBM binding z-score is on record?
**A.** 0.321

**Q.** TCTATTAGTTGAATAGGGCAACCGAAACAGCGGA was tested. Which PBM binding z-score did it give?
**A.** 0.574

**Q.** With CAAACTAGGTCACAGAGCTCAAAGTCCGTGCGTA as the sequence, how does the PBM binding z-score read?
**A.** 3.69

**Q.** How did the PBM binding z-score turn out when ATCTCTTGGTAACAAGTTCAGTGAAAGAGAGGAC was run?
**A.** 0.927

**Q.** TCAGACAGGTCAAGGTAACTCAGGTACGCAGTCG was tested. Which PBM binding z-score did it give?
**A.** 0.0851

**Q.** With TCGAGTAGGTTAGTCGGGGCGTTCAGCCAACATA as the sequence, how does the PBM binding z-score read?
**A.** -0.368

**Q.** For TCTGCTAGGTCAGTTGGTCAGCTCACGAGCTGCC, which PBM binding z-score is on record?
**A.** 0.484

**Q.** How did the PBM binding z-score turn out when AGAACGAGGGCACGCTGAGTTGATTGCAGAGTAG was run?
**A.** 0.256

**Q.** Which PBM binding z-score does the source give for AGAACGAGGGCACGCTGAGTAGATAGCAGAGTAG here?
**A.** 1.29

**Q.** Which PBM binding z-score does the source give for ATATGTAGGTTACATCCGGGTCATTCCGGCTATG here?
**A.** 4.71

**Q.** For AGAACGCGGGCACGCTGAGTTGATAGCAGAGTAG, which PBM binding z-score is on record?
**A.** -0.65

**Q.** Which PBM binding z-score does the source give for TCTTGTAGATCAATAGAGGCTAAGAAAGTGCGCT here?
**A.** 0.414

**Q.** How did the PBM binding z-score turn out when CCTAGCAGGCCAATCTGGGTCACTGAAGGCTTGA was run?
**A.** 0.524

**Q.** For CCTTACGGGTCACGAGGTTACAGCACGACGAGCG, which PBM binding z-score is on record?
**A.** 2.08

**Q.** TCTTGTAGATCAGCAGGTGAAGAAAGCTGGCCAA was tested. Which PBM binding z-score did it give?
**A.** 0.193

**Q.** For ACTATTAGCTGACTTAGGGCAACCGATACGACGC, which PBM binding z-score is on record?
**A.** 1.05

**Q.** With AGAACGAGGGCAATGAGTTGATCGCACGGGTGGC as the sequence, how does the PBM binding z-score read?
**A.** 0.67

**Q.** TTACCAAGGTGAAGGTCGTCGATCCCTCTGTAGA was tested. Which PBM binding z-score did it give?
**A.** 0.0568

**Q.** CTCGAAAGGTCGGTTGAGGTGAATATACGGATAA was tested. Which PBM binding z-score did it give?
**A.** 0.319

**Q.** CGTCCAAGGTCAAGGCTAGGTCAGTGAAAGCATT was tested. Which PBM binding z-score did it give?
**A.** -0.104

**Q.** ACTAGCAGGCAAAGGGTCACTCAAGATTAGTCCG was tested. Which PBM binding z-score did it give?
**A.** -0.0407

**Q.** Which PBM binding z-score does the source give for TCTTGTAGAACAAAGGTTAAGAAAGCCGAAGCCT here?
**A.** 0.00137

**Q.** For TAACCTAGGTCATGGGCCAGTATACCACGCGAAC, which PBM binding z-score is on record?
**A.** 1.44

**Q.** Which PBM binding z-score does the source give for CTACCAAGGTGAACAAGGTCGTTGCTTACTATTC here?
**A.** 0.0347

**Q.** TGTGCTAGGTCAGTTGGTCAGCTAACGAGCTGCC was tested. Which PBM binding z-score did it give?
**A.** -0.307

**Q.** With TCTGGTTGGTCACGGAGGTCACACACGACGGGTA as the sequence, how does the PBM binding z-score read?
**A.** 1.34

**Q.** How did the PBM binding z-score turn out when AGTCAAAGTTCATCTAGGTGACGTAAGATATGCT was run?
**A.** 1.64

**Q.** For GCTCTTAGTTGAAAGGGCAACCGAATGATTCTCG, which PBM binding z-score is on record?
**A.** 0.11

**Q.** For CGTCCAAGGTCAGGGTCAGTGAAAGAGACTCGAA, which PBM binding z-score is on record?
**A.** 0.335

**Q.** For TCATATAGCTAAAGGTGAAAGTCGAACGATATGA, which PBM binding z-score is on record?
**A.** 0.485

**Q.** For AGAATGAGGTTACCAAAGATCAGGTAAACGCTTG, which PBM binding z-score is on record?
**A.** 0.874

**Q.** Which PBM binding z-score does the source give for GCTGCTAGGTCAACTGATGGTTAGCTAAAGCTCG here?
**A.** 1.41

**Q.** With TCGAGTAGGTTACTCGGGGCATTCAGCCAACATA as the sequence, how does the PBM binding z-score read?
**A.** -0.543

**Q.** AGAAGGAGGGCACGCTGAGTTGATAGCAGAGTAG was tested. Which PBM binding z-score did it give?
**A.** 0.794

**Q.** GCATATAGGTAATACATGGTGAAAGTCCGATTGT was tested. Which PBM binding z-score did it give?
**A.** 0.904

**Q.** With GCTATTAGTTGAAAAGGCAACCGAATGATTCTCG as the sequence, how does the PBM binding z-score read?
**A.** 0.324

**Q.** With CAAACTAGGTCAAGGTCAACGTCGGTTTGTGCCA as the sequence, how does the PBM binding z-score read?
**A.** 6.29

**Q.** How did the PBM binding z-score turn out when GCTTGTAAATCAAGGTTAAGAAAGACTAAGCTAA was run?
**A.** -0.64
